Experimental data from PubChem BioAssay (NCATS).
Results filed as inconclusive are left out. Entries that show only a call come without a potency. Calls of active or inactive are those of the source. Calls come from the whole dose curve; as a rule, active = well fitted inhibition curve with a large enough effect; inconclusive = small, poorly fitted or top-dose-only effect, or effect the other way; inactive = flat fitted curve, though single readings scatter.

Experiment: qHTS for Inhibitors of Plasmodium falciparum (GB4) proliferation (AID 504315); note: nearly all actives have a fitted effect of over 50% in size
Conditions: P. falciparum GB4 in erythrocytes, SYBR Green DNA, 72 h; series mostly up to 6.7 µM
Excerpt: Plasmodium falciparum is a virulent malarial parasite that kills 1-2 million people worldwide each year. Malaria not only inflicts tremendous suffering and morbidity on the human population, but has dramatically influenced the course of civilization with profound sociological and economic implications (Shah, S. 2010). Transmitted by mosquitoes, the sporozoite form of the parasite enters the blood stream to infect hepatocytes, where they become merozoites that infect red blood cells (erythrocytes). Within erythrocytes, merozoites begin a […] cycle of growth and division, after which the parasite is released to infect new red blood cells. Gametocytes, which form within erythrocytes as well, circulate in the bloodstream and are ingested by the mosquito, thereby completing the life cycle (see CDC website). To profile malarial lines for differential chemical responses and to identify inhibitors of malarial growth, an assay that measures P. falciparum growth and replication within erythrocytes was employed. This assay uses a DNA binding fluorescent dye (SYBR Green) to detect parasite DNA following cell lysis. Because mature erythrocytes lack DNA, only Plasmodium-derived DNA is detected. The P. falciparum line cp250, derived from a malarial isolate from Cambodia, (Mu, J., et al. 2010) was added to the panel of lines, Dd2, HB3, 7G8 and GB4 in this study. Laboratory of Assay Development and Screening Technology [ADST] and NIH Chemical Genomics Center [NCGC] Boston University, Chemistry Department, Center for Chemical Methodology and Library Development [CMLD-BU] NIH National Institute of Allergy and Infectious Diseases [NIAID]
ADST Assay Protocol Summary: The 1536-well SYBR Green viability assay was based on the method of Bennett et al (2004) and described previously in 1536-well format (Yuan J., et al. 2009). For screening 3 ul culture medium was dispensed into 1536 well black clear bottom plates (Aurora Biotechnologies) using a Multidrop Combi (Thermo Fisher Scientific Inc.), 23 nL compounds in DMSO were added by a pin transfer (Cleveland, P.H. and Koutz, P.J, 2005) using a pin tool-based delivery system (Kalypsys), and 5 ul of erythrocytes infected with P. falciparum one of five lines (cp250, Dd2, HB3, 7G8 or GB4, 0.3% parasitemia, 2.5% hematocrit final concentration) were added. The plates were incubated at 37C in a humidified incubator in 5% CO2 for 72 h, and 2 ul lysis buffer (20 mM Tris HCl, 10 mM EDTA, 0.16% saponin, 1.6% triton X, 10X SYBR Green I (supplied as 10,000X final concentration by Invitrogen) was added to each well. The plates were mixed for 25 sec with gentle shaking and incubated overnight at room temperature in the dark. The following morning, fluorescence intensity at 485(14) nm excitation and 535(25) nm emission wavelengths was measured on an EnVision (Perkin Elmer) plate reader. Plate reads were normalized relative to the control inhibitor (0.29 uM artemisinin) and vehicle (DMSO) wells present on each plate and then corrected by an algorithm using vehicle-only control plates at the beginning and end of the compound plate stack. References Shah, S. (2010). The Fever: how malaria has ruled humankind for 500,000 years. New York, Sarah Crichton Books. CDC web site, http://www.cdc.gov/malaria/about/biology/index.html Mu, J., Myers, R.A., Jiang, H., Liu, S., Ricklefs, S., Waisberg, M., Chotivanich, K., Wilairatana, P., Krudsood, S., White, N.J., et Plasmodium falciparum genome-wide scans for positive selection, recombination hot spots and resistance to antimalarial drugs Nature Genetics 2010, 42, pp 268-271 Bennett TN, Paguio, M., Gligorijevic, B., Seudieu, C., Kosar, A. D., Davidson, E., and Roepe, P. D. Novel, rapid, and inexpensive cell-based quantification of antimalarial drug efficacy Antimicrobial Agents Chemother. 2004, 48(5): pp 1807-10 Yuan J, Johnson RL, Huang RL, Wichterman J, Jiang HY, Hayton K, Fidock DA, Wellems TE, Inglese J, Austin CP, Su XZ. […]
Potency is the fitted concentration of half-maximal effect.

Q: Which Potency does the source give for `CC(CCC(=O)OC[C@H]1O[C@H](C#Cc2ccccc2)C=C[C@H]1Oc1ccc(C)cc1)=NOC[C@@H](O)COCc1ccco1` here?
A: Its Potency is “inactive”.

Q: Which Potency does the source give for `C=CCCCN1C=C(C(=O)OCC)C(c2ccccc2)NC1=O` (stereo not given) here?
A: Its Potency is “inactive”.

Q: With `C=C(C)C(=O)C=Cc1ccc(Br)cc1` as the molecule, how does the Potency read?
A: The Potency was “inactive”.

Q: For `COc1ccc([C@]23Cc4c(ccc5ccccc45)[C@H](O2)c2c(cc(-c4ccccc4)oc2=O)O3)cc1`, which Potency is on record?
A: Its Potency is “inactive”.

Q: Which Potency does the source give for `COc1ccc(N2C(=O)N3[C@H](c4ccccc4)[C@@H](C)C[C@H]4c5ccccc5C[C@]43C2=O)cc1` here?
A: Its Potency is “inactive”.

Q: Which Potency does the source give for `COc1cc(C(CC2=CCCCC2)NC(=O)C(F)(F)F)cc(OC)c1OC` (stereo not given) here?
A: Its Potency is “inactive”.

Q: For `COc1ccc2c(c1)O[C@H](c1ccc3c(c1)OCO3)[C@@H](OC(=O)Nc1cc(OC)c(OC)c(OC)c1)C2=O`, which Potency is on record?
A: The Potency was “inactive”.

Q: Which Potency does the source give for `CCN1C(=NCCCOC(C)C)N[C@H](c2ccccc2)[C@H](C(=O)OC)[C@H]1C` here?
A: Its Potency is “inactive”.

Q: Which Potency does the source give for `C[C@@H](c1ccccc1)N1C(=O)[C@@H]2[C@H]3[C@H](O)[C@H](O)CC(=NOC[C@@H](O)COCc4ccco4)[C@H]3CC[C@H]2C1=O` here?
A: Its Potency is “inactive”.

Q: For `COC[C@@H](O)[C@H]1OCc2ccccc2[C@H]1C=Cc1ccccc1`, which Potency is on record?
A: Its Potency is “inactive”.

Q: With `CC(C)=CCCC(C)=CCON=C1C[C@@H](O)[C@@H](O)[C@@H]2[C@H]3C(=O)N(c4ccc(F)cc4F)C(=O)[C@@H]3CC[C@H]12` as the molecule, how does the Potency read?
A: Its Potency is “inactive”.

Q: With `COCC=CC1=CC2=CC(=O)C(C)(OC(=O)c3cnc4ccccc4n3)C(=O)C2=CN1C1CC1` (stereo not given) as the molecule, how does the Potency read?
A: Its Potency is “inactive”.

Q: For `COC(=O)[C@H](COC(C)(C)C)NC(=O)O[C@@H]1C(=O)c2cc(OC)ccc2O[C@H]1c1cccc(OC)c1`, which Potency is on record?
A: Its Potency is “inactive”.

Q: For `CCN1C(=O)N[C@@H](CCc2ccccc2)[C@H](C(C)=O)[C@H]1C`, which Potency is on record?
A: Its Potency is “inactive”.

Q: With `COc1cccc([C@@H]2Oc3ccc(OC)cc3C[C@@H]2OC(=O)N[C@H]2CCCc3ccccc32)c1` as the molecule, how does the Potency read?
A: The Potency was “inactive”.

Q: Which Potency does the source give for `C#CCCCON=C1C[C@@H](O)[C@H](O)[C@H]2[C@@H]3C(=O)N(Cc4ccc5c(c4)OCO5)C(=O)[C@@H]3CC[C@H]12` here?
A: Its Potency is “inactive”.

Q: For `COC(=O)C1=C(C)N(Cc2ccccc2)C(=NCc2cc(OC)c(OC)c(OC)c2)NC1CCc1ccccc1` (stereo not given), which Potency is on record?
A: Its Potency is 849 nM (active).

Q: For `CCCCCCCC1=CC2=CC(=O)C(C)(O)C(=O)C2=CN1CCCC` (stereo not given), which Potency is on record?
A: Its Potency is “inactive”.

Q: Which Potency does the source give for `C[C@]12C[C@@](C)(C=C1C=Cc1ccc(C(F)(F)F)cc1)C(=O)C[C@H]2c1ccc(C(F)(F)F)cc1` here?
A: Its Potency is 1510 nM (active).

Q: Which Potency does the source give for `C=C(C(C)=O)C(O)c1ccc(Cl)cc1` (stereo not given) here?
A: The Potency was “inactive”.

Q: Which Potency does the source give for `CCN1C(=O)N(S(=O)(=O)c2ccc(C)cc2)C(c2ccccc2)C(C(=O)OC)=C1C` (stereo not given) here?
A: The Potency was “inactive”.

Q: For `COC(=O)N[C@H](CC(C)=O)c1cccc(F)c1`, which Potency is on record?
A: The Potency was “inactive”.

Q: For `C[C@@H]1C[C@](C)(C(=O)c2ccco2)C=C1c1ccco1`, which Potency is on record?
A: Its Potency is “inactive”.

Q: For `COC(=O)[C@@H](O)CC[C@@H](C)Cc1c(OC)c(OC)c(C)c(OC)c1OC`, which Potency is on record?
A: The Potency was “inactive”.

Q: Which Potency does the source give for `C=CC[C@@H]1C=C[C@H](ON=C[C@@H](C)[C@H](OCc2ccccc2)C(C)C)[C@H](CO)O1` here?
A: The Potency was “inactive”.

Q: With `COC(=O)C1=C(C)N(Cc2ccco2)C(=O)NC1c1ccco1` (stereo not given) as the molecule, how does the Potency read?
A: Its Potency is “inactive”.

Q: For `COc1ccc(NC(=O)N2CCc3nc(-c4ccc(OC)cc4C)c4c(c3C2)CO[C@@H](c2ccccc2)C4)cc1`, which Potency is on record?
A: Its Potency is “inactive”.

Q: Which Potency does the source give for `CCN1C(=NCCc2ccc(Br)cc2)NC(c2ccccc2)C(C(=O)OC)=C1C` (stereo not given) here?
A: Its Potency is “inactive”.

Q: Which Potency does the source give for `COC(=O)C(C(C)=O)C(=O)C(Cc1ccccc1)NC(=O)OCc1ccccc1` (stereo not given) here?
A: Its Potency is “inactive”.

Q: For `C#CCN1C(=O)[C@]2(OCCC=C[C@H]2C)c2ccccc21`, which Potency is on record?
A: The Potency was “inactive”.

Q: Which Potency does the source give for `C[C@@H]1CC[C@H]2C(=O)O[C@@H](COc3ccc(C(C)(C)C)cc3)CN2[C@H]1c1ccc(Br)cc1` here?
A: Its Potency is “inactive”.

Q: Which Potency does the source give for `C=CCN1c2ccccc2[C@]23CCC(=O)N(CC4CC4)C2=NC(C(=O)OC)=C(C(=O)OC)[C@H]13` here?
A: Its Potency is “inactive”.

Q: For `CC(C)[C@@H](OCc1ccccc1)[C@H](C)C=NOC[C@@H](O)[C@H]1O[C@@H]2OC(C)(C)O[C@H]2[C@@H]1O`, which Potency is on record?
A: The Potency was “inactive”.

Q: With `COC(=O)C1=C(C(=O)OC)[C@@H]2N(C)c3ccccc3[C@@]23C[C@@H](C(=O)OC)N(C(=O)NC(C)(C)C)C3=N1` as the molecule, how does the Potency read?
A: Its Potency is “inactive”.

Q: For `C=C(C(=O)C(C)(C)O)C(O)c1ccc([N+](=O)[O-])cc1` (stereo not given), which Potency is on record?
A: The Potency was “inactive”.

Q: With `COC(=O)C1=C(C)N(CCC(C)O)C(=O)N(C(C)=O)C1c1ccccc1` (stereo not given) as the molecule, how does the Potency read?
A: The Potency was “inactive”.

Q: For `CC(=O)O[C@@H]1C(CO[Si](C)(C)C(C)(C)C)=C(Br)C(=O)[C@@H]2O[C@]12C`, which Potency is on record?
A: The Potency was “inactive”.

Q: Which Potency does the source give for `C#CCNC(=O)[C@H]1C=C(OC)C(=O)C[C@H](c2ccccc2)[C@H]1C` here?
A: Its Potency is “inactive”.

Q: Which Potency does the source give for `O=C1CCC=C1C(O)c1ccc2c(c1)OCO2` (stereo not given) here?
A: The Potency was “inactive”.

Q: With `CCN1C(=O)N[C@@H](c2ccccc2)[C@H](C(=O)OC)[C@H]1C` as the molecule, how does the Potency read?
A: Its Potency is “inactive”.
